Assay results from PubChem BioAssay AID2252 (Southern Research Specialized Biocontainment Screening …, 2010).
The whole screen tested about 2,300 compounds, of which about 1,500 (65%) were called active. How the calls were made is not given here. So high a share suggests a set chosen from earlier hits. Only a sample is shown.

Assay: PubChem AID 2252;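 further: 100% = mean of untreated cell control wells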
Settings: THP-1 viability, CellTiter-Glo luminescence, 72 h; min viability: minimum viability across concentrations, stronger effect = lower value, concentration not given here; series mostly up to 50 µM

**Q.** With `O=C(c1cccs1)N1CCN(S(=O)(=O)c2ccccc2)CC1` as the compound, how does the outcome read?
**A.** inactive

**Q.** With `COc1ccc(Cl)cc1NC(=O)c1cc(-c2ccccc2)on1` as the compound, how does the outcome read?
**A.** inactive

**Q.** For `C#CCOCCOCCOCCNc1nc(N2CCN(C(=O)[C@H](CCCCN)n3cc([C@@H](N)CC(C)C)nn3)CC2)nc(N2CCN(C(=O)[C@H](Cc3cc4ccccc4[nH]3)n3cc([C@@H](N)Cc4ccc(O)cc4)nn3)CC2)n1`, which outcome is on record?
**A.** inactive

**Q.** For `CO[C@@]1(NC(=O)C2SC(=C(C(N)=O)C(=O)O)S2)C(=O)N2C(C(=O)O)=C(CSc3nnnn3C)CS[C@@H]21` (stereo not given in full), which outcome is on record?
**A.** inactive

**Q.** With `CC1=NOC(=O)/C1=C/c1ccc(O)cc1` as the compound, how does the outcome read?
**A.** inactive

**Q.** For `Fc1ccccc1CCNCc1ccccc1`, which outcome is on record?
**A.** inactive

**Q.** For `CCn1cc(C(=O)O)c(=O)c2cc(F)c(N3CCN(C(=O)Nc4ccccc4)CC3)cc21`, which outcome is on record?
**A.** inactive

**Q.** For `COc1ccc(Cl)cc1S(=O)(=O)N1CCN(C(=O)c2ccco2)CC1`, which outcome is on record?
**A.** inactive

**Q.** For `C#CCOCCOCCOCCNc1nc(N2CCN(C(=O)[C@H](Cc3ccc(O)cc3)n3cc([C@@H](N)CC(C)C)nn3)CC2)nc(N2CCN(C(=O)[C@H](Cc3ccc(O)cc3)n3cc([C@@H](N)CC(C)C)nn3)CC2)n1`, which outcome is on record?
**A.** inactive

**Q.** With `O=C(O)c1ccc(CSc2nnnn2C2CCCCC2)cc1` as the compound, how does the outcome read?
**A.** inactive

**Q.** Which outcome does the source give for `COC(=O)c1ccc(NC(=O)c2ccccc2N(C)S(=O)(=O)c2ccccc2)cc1` here?
**A.** inactive

**Q.** For `CCOC(=O)c1sc(N)c(C(=O)OC)c1C`, which outcome is on record?
**A.** inactive

**Q.** Which outcome does the source give for `COc1cc(OC)nc(NC(=O)C(C)C)n1` here?
**A.** inactive

**Q.** Which outcome does the source give for `C[C@]1(OC(=O)/C=C/c2ccccc2)C[C@@H](O)[C@]2(O)C=CO[C@@H](O[C@@H]3O[C@H](CO)[C@@H](O)[C@H](O)[C@H]3O)[C@@H]21` here?
**A.** inactive

**Q.** For `O=[N+]([O-])c1ccc(CN2CCSCC2)cc1`, which outcome is on record?
**A.** inactive

**Q.** For `NC(=O)c1cc(S(=O)(=O)Nc2cccc(F)c2)co1`, which outcome is on record?
**A.** inactive

**Q.** For `O=C(N/N=C/c1ccc(F)c(F)c1)c1cc2c(s1)-c1ccccc1CC2`, which outcome is on record?
**A.** inactive

**Q.** What does the source list for `O=C(COc1ccc(Cl)cc1)N1CCN(C2CCCC2)CC1`?
**A.** min viability: 92.7%; outcome: inactive

**Q.** Which outcome does the source give for `O=C(/C=C/c1ccccc1)OCc1cnc(Cl)s1` here?
**A.** inactive

**Q.** For `CCOC(=O)c1cccc(NC(=O)C2CCC(CNc3c(N4CCOCC4)c(=O)c3=O)CC2)c1` (stereo not given), which outcome is on record?
**A.** inactive

**Q.** For `Cc1cc(C(=O)Nc2cccnc2)on1`, which outcome is on record?
**A.** inactive

**Q.** Which outcome does the source give for `O=c1c2ccccc2[nH]c2ccccc12` here?
**A.** inactive

**Q.** Which outcome does the source give for `CCN1CCN(C(=O)c2cc3ccc(OC)cc3[nH]2)CC1` here?
**A.** inactive

**Q.** With `CC(C)(C)NC(=O)/C=C/c1ccc(C(F)(F)F)cc1` as the compound, how does the outcome read?
**A.** inactive

**Q.** For `COc1cccc(CNc2nn[nH]n2)c1OC`, which outcome is on record?
**A.** inactive

**Q.** Which outcome does the source give for `Nc1ccc(S(=O)(=O)Nc2ccc(Cl)nn2)cc1` here?
**A.** inactive

**Q.** Which outcome does the source give for `O=C(NC1(C(F)(F)F)C(=O)Nc2c1c(=O)[nH]c(=O)n2-c1ccccc1)c1ccncc1` (stereo not given) here?
**A.** inactive

**Q.** With `CC(C)C(NS(=O)(=O)c1cccc2nsnc12)C(=O)N1CCn2c1nc1ccccc12` (stereo not given) as the compound, how does the outcome read?
**A.** inactive

**Q.** Which outcome does the source give for `O=S(=O)(Nc1cccc(-c2cn3c(n2)SCC3)c1)c1ccc(F)cc1F` here?
**A.** inactive

**Q.** Which outcome does the source give for `CCOc1ccc(N2CC(C(=O)OCC(=O)NCc3ccccc3)CC2=O)cc1` (stereo not given) here?
**A.** inactive

**Q.** With `O=C(NC(=S)Nc1c(F)cc(F)cc1Br)c1ccc2c(c1)OCCO2` as the compound, how does the outcome read?
**A.** inactive

**Q.** Which outcome does the source give for `CCOC(=O)/C=C1/N(C)c2ccccc2C1(C)C` here?
**A.** inactive

**Q.** Which outcome does the source give for `CCCCOc1ccc(CN2CCC(O)CC2)cc1` here?
**A.** inactive

**Q.** For `CCO[C@H]1OC(C(=O)O)=C[C@@H](c2ccccc2)[C@@H]1CCCO`, which outcome is on record?
**A.** inactive

**Q.** For `CCc1nc(SCC(=O)NCCc2ccccc2)c2c(=O)n(C)c(=O)n(C)c2n1`, which outcome is on record?
**A.** inactive

**Q.** For `C/C(=C\C(=O)OCCCCCCCCC(=O)O)C[C@@H]1OC[C@H](C[C@@H]2O[C@H]2[C@@H](C)[C@H](C)O)[C@@H](O)[C@H]1O`, which outcome is on record?
**A.** inactive

**Q.** For `Cc1cc(C)n2nc(S(=O)(=O)Nc3c(Cl)cccc3Cl)nc2n1`, which outcome is on record?
**A.** inactive

**Q.** With `COc1cccc(OC)c1C(=O)Nc1ccc(N2CCN(S(C)(=O)=O)CC2)cc1` as the compound, how does the outcome read?
**A.** inactive

**Q.** With `O=C(c1ccccc1F)N1C(=O)c2cccc3cccc1c23` as the compound, how does the outcome read?
**A.** inactive

**Q.** Which outcome does the source give for `CCc1cccc2c(C=C(C#N)C#N)cn(CC(=O)N3CCCCCC3)c12` here?
**A.** inactive

**Q.** With `COc1ccc(-c2cc(C(=O)Nc3ccc(S(=O)(=O)Nc4onc(C)c4C)cc3)c3ccccc3n2)cc1OC` as the compound, how does the outcome read?
**A.** inactive

**Q.** Which outcome does the source give for `O=C1C(O)=C(O)C(=O)c2ccccc21` here?
**A.** inactive

**Q.** Which outcome does the source give for `Cc1cccc2cc(C(c3nnnn3Cc3ccccc3)N3CCN(C)CC3)c(=O)[nH]c12` (stereo not given) here?
**A.** inactive

**Q.** With `O=C(C[n+]1cc(-c2ccc(Cl)cc2)n2c1CCC2)Nc1nc(-c2ccccc2)cs1` as the compound, how does the outcome read?
**A.** inactive

**Q.** For `C#CCOCCOCCOCCNc1nc(N2CCN(C(=O)[C@H](CCCCN)n3cc([C@@H](N)CO)nn3)CC2)nc(N2CCN(C(=O)[C@H](Cc3cc4ccccc4[nH]3)n3cc([C@@H](N)Cc4ccc(O)cc4)nn3)CC2)n1`, which outcome is on record?
**A.** inactive

**Q.** With `COc1ccc(-n2nnc3c(SCC(=O)N4CCCc5ccccc54)ncnc32)cc1` as the compound, how does the outcome read?
**A.** inactive

**Q.** Which outcome does the source give for `CC(C)(C)SCCNC(=O)c1ccccc1` here?
**A.** inactive

**Q.** Which outcome does the source give for `Cc1cc(C)c2c(=O)[nH]c(SCC(=O)N3CCCCC3)nc2n1` here?
**A.** inactive

**Q.** With `CN(CC(=O)NCc1ccncc1)S(=O)(=O)c1ccccc1` as the compound, how does the outcome read?
**A.** inactive

**Q.** For `O=C(Nc1ccc2c(c1)OCCO2)C(=S)NCc1ccccc1`, which outcome is on record?
**A.** inactive

**Q.** Which outcome does the source give for `CCN(CC)CCn1nc(C)nc1-c1ccccc1O` here?
**A.** inactive

**Q.** Which outcome does the source give for `CCN(CC(=O)Nc1ccc(C(=O)OC)cc1)C1CCCCC1` here?
**A.** inactive

**Q.** For `CC(=O)NS(=O)(=O)c1ccc(Nc2ccc([N+](=O)[O-])c3nonc23)cc1`, which outcome is on record?
**A.** inactive

**Q.** Which outcome does the source give for `O=C(NC(CO)Cc1ccc([N+](=O)[O-])cc1)C(Cl)Cl` (stereo not given) here?
**A.** inactive

**Q.** For `C#CCOCCOCCOCCNc1nc(N2CCN(C(=O)[C@H](Cc3cc4ccccc4[nH]3)n3cc([C@@H](N)CC(C)C)nn3)CC2)nc(N2CCN(C(=O)[C@H](Cc3cc4ccccc4[nH]3)n3cc([C@@H](N)CC(C)C)nn3)CC2)n1`, which outcome is on record?
**A.** inactive

**Q.** For `COCCN1C(=O)C(=O)/C(=C(/O)c2cccc(OC)c2)C1c1ccncc1` (stereo not given), which outcome is on record?
**A.** inactive

**Q.** For `Cc1cccc(NC(=O)CSc2nc3c([nH]c4ccccc43)c(=O)n2C)c1`, which outcome is on record?
**A.** inactive

**Q.** For `O=C(COc1ccc(Cl)cc1)Nc1cccc(-c2ccc3nncn3n2)c1`, which outcome is on record?
**A.** inactive

**Q.** With `CO[C@H]1/C=C/O[C@@]2(C)Oc3c(C)c(O)c4c(O)c(c(C=NN5CCN(C)CC5)c(O)c4c3C2=O)NC(=O)/C(C)=C\C=C\[C@H](C)[C@H](O)[C@@H](C)[C@@H](O)[C@@H](C)[C@H](OC(C)=O)[C@@H]1C` as the compound, how does the outcome read?
**A.** inactive
